The text below walks through data of PubChem BioAssay (NCATS).

Inconclusive results are not listed. The source made the active and inactive calls. The call rests on the fitted dose curve; in most records, active means well fitted cell-killing curve with a large enough effect; inconclusive means small, poorly fitted or top-dose-only effect, or effect the other way; inactive means no such curve, though single readings can be large or run the other way.

Assay [1] in a line: Quantitative High-Throughput drug screen in 47 multiple myeloma cell lines against the NCATS MIPE library collection: OCIMY1_PLB cell viability assay (AID 1918979). Further: nearly all actives have a fitted effect of over 35% in size. In short, it runs like this: (§1)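 Myeloma cells (500/well) treated with MIPE 4.0 compounds for 48 h at 37 °C, 5% CO2. Viability read as ATP via CellTiter-Glo luminescence after 5 min at RT; DMSO-only wells = 100%, media-only = 0% viability.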

Assay [2] can be described thus: Quantitative High-Throughput drug screen in 47 multiple myeloma cell lines against the NCATS MIPE library collection: MM1S_ATCC cell viability assay (AID 1918980). Further: nearly all actives have a fitted effect of over 45% in size. The essentials: as §1
Assay [3] can be described thus: Quantitative High-Throughput drug screen in 47 multiple myeloma cell lines against the NCATS MIPE library collection: MM1R_ATCC cell viability assay (AID 1918981). Further: nearly all actives have a fitted effect of over 35% in size. In short, it runs like this:
as §1

A short description of assay [4]: Quantitative High-Throughput drug screen in 47 multiple myeloma cell lines against the NCATS MIPE library collection: LP1_DSMZ cell viability assay (AID 1918982). Further: nearly all actives have a fitted effect of over 35% in size. In short, it runs like this:
as §1

Assay [5] can be described thus: Quantitative High-Throughput drug screen in 47 multiple myeloma cell lines against the NCATS MIPE library collection: L363_DSMZ cell viability assay (AID 1918984). Further: nearly all actives have a fitted effect of over 40% in size. The settings on record: L363 myeloma viability, CellTiter-Glo ATP luminescence, 48 h; viability (% of control): at 45.8 µM (top of the series). In short, it runs like this:
as §1

Assay [6] is described as follows: Quantitative High-Throughput drug screen in 47 multiple myeloma cell lines against the NCATS MIPE library collection: KMS34_JCRB cell viability assay (AID 1918985). Further: nearly all actives have a fitted effect of over 40% in size. The essentials: as §1
Assay [7] is described as follows: Quantitative High-Throughput drug screen in 47 multiple myeloma cell lines against the NCATS MIPE library collection: OCIMY7_PLB cell viability assay (AID 1918987). Further: nearly all actives have a fitted effect of over 65% in size. The settings on record: OCI-MY7 myeloma viability, CellTiter-Glo ATP, 48 h; viability (% of DMSO): at 45.8 µM (top of the series). The essentials:
as §1
A general note: In ATP-based viability assays light output follows the ATP content of the culture.

The nature of assay [8]: Quantitative High-Throughput drug screen in 47 multiple myeloma cell lines against the NCATS MIPE library collection: OPM1_PLB cell viability assay (AID 1918989). Further: nearly all actives have a fitted effect of over 40% in size. In short, it runs like this:
as §1

Assay [9] can be described thus: Quantitative High-Throughput drug screen in 47 multiple myeloma cell lines against the NCATS MIPE library collection: KMS28PE_JCRB cell viability assay (AID 1918983). Further: nearly all actives have a fitted effect of over 35% in size. The essentials: as §1
A short description of assay [10]: Quantitative High-Throughput drug screen in 47 multiple myeloma cell lines against the NCATS MIPE library collection: OCIMY5_PLB cell viability assay (AID 1918988). Further: nearly all actives have a fitted effect of over 65% in size. In short, it runs like this:
as §1
Potency means the concentration at half of the fitted maximal effect.

As for `O=C(NC[C@H](O)CO)c1ccncc1Nc1ccc(I)cc1F`, the Potency in [1] is 0.0935 µM (active); in [2], 18.7 µM (active); in assay [3], 13.2 µM (active); in assay [5], 13.2 µM (active); in assay [6], 1.18 µM (active); in [7] it was 0.209 µM (active). Besides, the Potency in assay [8] is 18.7 µM (active). In [4], the Potency entry is “inactive”.

Regarding `CN1c2ccccc2C(=O)N2CCc3c([nH]c4ccccc34)C21` (stereo not given), the Potency entry in [1], in assay [3], in [4], in assay [9] and in assay [10] was “inactive” throughout. Also, the Potency is 10.5 µM (active) in assay [2] and 20.9 µM (active) in assay [7].

As to `CN1[C@H]2CC[C@H]1CC(OC(=O)c1c[nH]c3ccccc13)C2` (stereo not given in full), the Potency result in assay [1], in [3], in assay [4] and in assay [6] was “inactive” in each case. Further, the Potency in [2] is 20.9 µM (active); in assay [9] it was 9.35 µM (active).

Turning to `COc1ccc(-c2nc3ccc(C4=NNC(=O)CC4C)cc3[nH]2)cc1` (stereo not given), the Potency result in assay [1], in assay [3], in assay [4], in assay [9], in assay [5] and in assay [6] was “inactive” throughout. Besides, in assay [10], the Potency entry is “inactive”. For the same compound, in assay [2], the Potency was 23.5 µM (active).

With `CC(C)=CCCC(C)=CCCC(C)=CCCC(C)=CCCC(C)=CCCC(C)=CCCC(C)=CCCC(C)=CCCC(C)=CCO`, the Potency result in assay [1], in assay [2], in [3], in [4], in assay [9] and in [5] was “inactive” each time. Besides, the Potency entry in assay [6], in assay [7] and in assay [8] was “inactive” in each case.

As for `CCNC(=O)CCCC=CC[C@@H]1[C@H](C=CC(O)CCc2ccccc2)[C@@H](O)C[C@@H]1O` (stereo not given in full), the Potency entry in [1], in [4], in assay [5] and in [8] was “inactive” in each case. Also, the Potency in assay [2] is 5.9 µM (active); in [3], 26.4 µM (active); in [10], 26.4 µM (active).

Turning to `CN(C)CCOc1ccc(-c2nc(-c3ccc4c(c3)CCC4=NO)c(-c3ccncc3)[nH]2)cc1`, the Potency is 20.9 µM (active) in assay [1]; 18.7 µM (active) in assay [2]; 18.7 µM (active) in assay [3]; 20.9 µM (active) in [4]; 23.5 µM (active) in assay [9]; 6.62 µM (active) in assay [5]. In addition, the Potency is 13.2 µM (active) in assay [6], 23.5 µM (active) in assay [10] and 16.6 µM (active) in [8].

As to `COc1ccc(-c2cc(=O)c3c(O)cc(O[C@@H]4O[C@H](CO[C@@H]5O[C@@H](C)[C@H](O)[C@@H](O)[C@@H]5O)[C@@H](O)[C@H](O)[C@@H]4O)cc3o2)cc1O`, the Potency entry in assay [1], in [3], in [4], in assay [9], in assay [5] and in [6] was “inactive” in each case. In addition, the Potency was 18.7 µM (active) in [2], 10.5 µM (active) in [7] and 18.7 µM (active) in [10].

As for `CCC(=O)NCC[C@@H]1CCc2ccc3c(c21)CCO3`, the Potency entry in assay [1] and in assay [3] was “inactive” throughout. Besides, in [2], the Potency is 1.48 µM (active).

As to `CC(=O)OCC(=O)[C@@]12OC(C)(C)O[C@H]1C[C@H]1[C@@H]3C[C@H](F)C4=CC(=O)C=C[C@]4(C)[C@@]3(F)[C@@H](O)C[C@@]12C`, the Potency result in [1], in [3], in assay [9], in assay [5], in [6] and in assay [7] was “inactive” throughout. For the same compound, in [8], the Potency entry was “inactive”. Besides, the Potency is 0.0372 µM (active) in assay [2] and 0.0264 µM (active) in assay [4].

For `C[C@@H]1C[C@H]2[C@@H]3CCC4=CC(=O)C=C[C@]4(C)[C@@]3(F)[C@@H](O)C[C@]2(C)[C@@]1(O)C(=O)CO`, the Potency entry in assay [1], in assay [3], in assay [9], in assay [6], in assay [7] and in [8] was “inactive” throughout. Further, the values for the Potency in assay [2] and in assay [4] were 0.0264 µM (active) and 0.0083 µM (active), respectively.

In the case of `CC1(C)C(N(O)C(=O)Nc2ccc(Cl)cc2)N(c2ccc(Cl)cc2)C(=O)N1CC(=O)NN=CC=Cc1ccc([N+](=O)[O-])o1` (stereo not given), the Potency is 8.33 µM (active) in [1]; 9.35 µM (active) in [2]; 5.26 µM (active) in assay [3]; 16.6 µM (active) in [4]; 8.33 µM (active) in assay [9]; 7.43 µM (active) in [6]. In addition, the Potency in [7] was 5.9 µM (active); in assay [10] it was 7.43 µM (active); in assay [8], 11.8 µM (active).

In the case of `CNC(=O)c1c(-c2ccc(F)cc2)oc2cc(N(CCO)S(C)(=O)=O)c(C3CC3)cc12`, in assay [1], the Potency was 18.7 µM (active).

As for `OC[C@H]1O[C@@H](OCCc2ccc(O)cc2)[C@H](O)[C@@H](O)[C@H]1O`, the Potency entry in [1], in assay [3], in assay [4] and in assay [5] was “inactive” each time. Besides, the Potency in assay [2] was 20.9 µM (active); in assay [8], 29.6 µM (active).

For `CNC1CCC(N(Cc2cccc(-c3ccncc3)c2)C(=O)c2sc3ccccc3c2Cl)CC1` (stereo not given), the Potency in assay [1] is 23.5 µM (active); in assay [2], 20.9 µM (active); in assay [3], 18.7 µM (active); in assay [4] it was 26.4 µM (active); in assay [9] it was 23.5 µM (active); in [7] it was 10.5 µM (active). Further, the Potency in assay [10] was 18.7 µM (active); in assay [8], 8.33 µM (active).

For `N=C1SC(=Cc2ccc(-c3ccc4c(c3)C(=O)NC4=O)o2)C(=O)N1c1ccc(Br)cc1`, the Potency in [1] was 4.18 µM (active); in [2], 26.4 µM (active); in assay [3], 4.18 µM (active); in assay [4], 2.96 µM (active); in assay [9] it was 4.69 µM (active); in assay [6], 2.64 µM (active). Besides, in assay [10], the Potency was 2.96 µM (active). Further, in assay [5], the Potency entry is “inactive”.
